# Assay results published in the supplement of paper PMC10127200.
# Counter-ions that a name gives are not always drawn.
# System: OVCAR4
# Test: Euclidean distance of Cell Painting phenotypic profile (signed KS, 77 features) to DMSO centroid (dimensionless distance); 5 or 10 uM (library dependent); higher = stronger phenotypic change vs DMSO (phenoactivity)
# Settings: 48 h
# Outline: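 Five cancer lines, together with a healthy fibroblast line, received library compounds for 48 h at a library-dependent 10 or 5 uM and 0.1% DMSO final. Harmony then derived 77 features from confocal 20X images (9 fields/well) of the stained cells, scoring each as a signed Kolmogorov-Smirnov statistic against same-plate vehicle wells. After plate-position correction, correlation weighting and replicate averaging at the top dose, phenoactivity was taken as each profile's Euclidean distance to the median vehicle profile.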
row,SMILES,Euclidean distance
1,CC(C)C[C@H](NC(=O)[C@H]1O[C@@H]1C(=O)O)C(=O)NCCCCN=C(N)N,1.09
2,CC[C@@H]([C@H](C)O)n1ncn(-c2ccc(N3CCN(c4ccc(OC[C@@H]5CO[C@@](Cn6cncn6)(c6ccc(F)cc6F)C5)cc4)CC3)cc2)c1=O [Posaconazole],1.21
3,CN1C(=O)C(C)(C)Oc2c(-c3cn(C)c(=O)c4[nH]ccc34)cc(S(C)(=O)=O)cc21,2.42
4,O=C(O)c1ccc(-n2nc(-c3ccccc3O)nc2-c2ccccc2O)cc1 [Deferasirox],1.99
5,Cc1cccc(C)c1NC(=O)C1CCCCN1C (stereo not drawn) [Mepivacaine HCl],0.914
6,CC(=O)O/N=C1\C(=O)N(Cc2cc(Cl)ccc2Cl)c2ccc(Cl)cc21,1.34
7,Cc1cn([C@H]2C[C@H](N=[N+]=[N-])[C@@H](CO)O2)c(=O)[nH]c1=O [Zidovudine],0.957
8,NC(=O)c1ccc(OCCCN2CC3CCCC3C2)cc1 (stereo not drawn),1.23
